Source: PubChem BioAssay AID1159580 (chemical genetic matrix, 2015)
“And” between values parts separate entries of the source, which are not always exact repeats. Identical values can stand only once. The whole screen tested about 5,500 compounds, of which about 2,000 (36%) were called active. Another 18% or so got no clear call; they are omitted. Rule as the data show it: active = normalized growth mostly below about 0.91 (no sharp cut-off); inconclusive = no clear call, values can overlap the other calls; inactive = mostly above about 0.92. This is one part of the list.

Experiment: chemical genetic growth profiling, strain panel (AID 1159580);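 also: tested at 20 µM; growth read once vehicle control cultures reached saturation at 30 °C; 1 = growth at the plate median or of vehicle wells; lower values mean less growth of the strain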
Details: S. cerevisiae deletion strains, growth OD

Measured: normalized growth

NS(=O)(=O)c1cc2c(cc1Cl)NC(CSCc1ccccc1)=NS2(=O)=O
inactive: locus YAL021C, strain ccr4, hits give low values 0.986 | locus YAL026C, strain drs2, hits give low values 1.01 | locus YAL030W, strain snc1, hits give low values 1.01 | locus YBL061C, strain skt5, hits give low values 1.02 | locus YBR009C, strain hhf1, hits give low values 0.993 | locus YBR021W, strain FUR4, hits give low values 0.973 | locus YBR023C, strain chs3, hits give low values 1.04 | locus YBR171W, strain sec66, hits give low values 1.03 | locus YBR229C, strain ROT2, hits give low values 0.986 | locus YBR231C, strain swc5, hits give low values 1.02 | locus YBR279W, strain paf1, hits give low values 1.01 | locus YCL011C, strain gbp2, hits give low values 1.01 | locus YCL016C, strain dcc1, hits give low values 0.993 | locus YCL029C, strain bik1, hits give low values 0.988 | locus YCL061C, strain MRC1, hits give low values 1.01 | locus YCL069W, strain vba3, hits give low values 1.01 | locus YCR088W, strain abp1, hits give low values 1.01 | locus YDL005C, strain med2, hits give low values 1 | locus YDL035C, strain GPR1, hits give low values 1.04 | locus YDL040C, strain nat1, hits give low values 0.995 | locus YDL074C, strain BRE1, hits give low values 0.99 | locus YDL101C, strain DUN1, hits give low values 0.973 | locus YDL134C, strain PPH21, hits give low values 1.02 | locus YDL185W, strain tfp1, hits give low values 0.989 | locus YDL192W, strain arf1, hits give low values 0.997 | locus YDR001C, strain nth1, hits give low values 1.03 | locus YDR069C, strain doa4, hits give low values 1.04 | locus YDR101C, strain arx1, hits give low values 0.987 | locus YDR137W, strain rgp1, hits give low values 1.02 | locus YDR159W, strain sac3, hits give low values 1 | locus YDR162C, strain NBP2, hits give low values 1.03 | locus YDR195W, strain ref2 1.03 | locus YDR297W, strain sur2, hits give low values 1.02 | locus YDR318W, strain mcm21, hits give low values 0.991 | locus YDR334W, strain swr1, hits give low values 1.02 | locus YDR335W, strain msn5, hits give low values 1.02 | locus YDR388W, hits give low values 0.978 | locus YDR392W, strain spt3, hits give low values 0.948 | locus YDR502C, strain sam2, hits give low values 0.988 | locus YEL003W, strain gim4, hits give low values 1.03 | locus YEL037C, strain rad23, hits give low values 1.02 | locus YEL061C, strain CIN8 (second series), hits give low values 1.05 | locus YEL061C, strain CIN8, hits give low values 0.995 | locus YER015W, strain faa2, hits give low values 1.01 | locus YER016W, strain bim1, hits give low values 1 | locus YER110C, hits give low values 0.965 | locus YER111C, strain swi4, hits give low values 1.03 | locus YER155C, strain BEM2 (second series), hits give low values 1.04 | locus YER155C, strain BEM2, hits give low values 0.981 | locus YER167W, strain BCK2, hits give low values 1 | locus YFR010W, strain ubp6, hits give low values 1.03 | locus YGL078C, strain dbp3, hits give low values 0.991 | locus YGL086W, strain mad1, hits give low values 0.989 | locus YGL167C, strain pmr1, hits give low values 1.03 | locus YGL173C, strain kem1, hits give low values 1.01 | locus YGL227W, strain vid30, hits give low values 1.02 | locus YGL240W, strain doc1, hits give low values 1.03 | locus YGL248W, strain PDE1, hits give low values 0.98 | locus YGL253W, strain hxk2, hits give low values 1.01 | locus YGR078C, strain PAC10, hits give low values 0.986 | locus YGR135W, strain pre9, hits give low values 0.992 | locus YGR252W, strain gcn5, hits give low values 1.01 | locus YHR013C, strain ard1, hits give low values 0.975 | locus YHR027C, strain rpn1, hits give low values 1.01 | locus YHR030C, strain SLT2, hits give low values 0.99 and 0.983 | locus YHR079C, strain IRE1 (second series), hits give low values 0.984 | locus YHR079C, strain IRE1, hits give low values 0.977 | locus YHR094C, strain hxt1, hits give low values 0.97 | locus YHR129C, strain ARP1, hits give low values 0.984 | locus YHR142W, strain chs7, hits give low values 1.02 | locus YHR200W, strain rpn10, hits give low values 0.989 | locus YIL066C, strain RNR3, hits give low values 1.01 | locus YIL073C, strain SPO22, hits give low values 0.99 | locus YIL125W, strain kgd1, hits give low values 0.986 | locus YIR030C, strain dcg1, hits give low values 0.993 | locus YJL092W, strain hpr5, hits give low values 1.02 | locus YJL095W, strain BCK1 (second series), hits give low values 1.02 | locus YJL095W, strain BCK1, hits give low values 0.954 and 0.975 | locus YJL115W, strain asf1, hits give low values 1.02 | locus YJL129C, strain trk1, hits give low values 1.06 | locus YJL134W, strain LCB3, hits give low values 0.987 | locus YJL154C, strain vps35, hits give low values 1.03 | locus YJL164C, strain tpk1, hits give low values 0.977 | locus YJL166W, strain qcr8, hits give low values 1.04 | locus YJL168C, strain set2, hits give low values 0.992 | locus YJL187C, strain SWE1 (second series), hits give low values 0.965 | locus YJR043C, strain POL32, hits give low values 1.04 | locus YJR066W, strain TOR1, hits give low values 0.931
